Max response data for 20 compounds are collected here from PubChem BioAssay (NCATS).

SMILES strings stand for the structures. Inconclusive results are not listed. Peptide text beside a SMILES is read from it.

The nature of the experiment: qHTS Assay for Lipid Storage Modulators (AID 1519). The settings on record: Drosophila S3 cells, BODIPY lipid droplet/cell ratio, laser cytometry; measured here: cell count channel max response; cells loaded with oleic acid. Put shortly: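 Cells seeded at 5,000 per well were treated with compounds over a concentration series and loaded with oleic acid (400 uM, as added). Lipid droplet fluorescence (488 nm excitation, 500-530 nm channel) was read by laser-scanning cytometry and normalized to 20 uM Triacsin C.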
Background: qHTS replaces the single test concentration by a dilution series.
Consider `CC(C)C1COc2cc3oc(=O)ccc3cc2O1` (stereo not given), for which the max response came to 6%.

`NC(N)=NCCCC(NC(=O)C(N)Cc1ccc(O)cc1)C(=O)O` (stereo not given): the max response stood at 20.9%.

As for `CC1CC[C@@]2(OC1)OC1CC3C4CC[C@@H]5CC(O)CC[C@@]5(C)C4CC[C@]3(C)C1C2C` (stereo not given in full), the max response was 11.7%.

Take `COc1c2ccccc2nc2occc12`: the max response is 24.3%.

Consider `COc1ccc2c(=O)c(CC(=O)O)coc2c1`, for which the max response is 9.56%.

Turning to `CC1(C)OC2C(CO)OC(n3cnc4c(=O)[nH]cnc43)C2O1` (stereo not given), the max response is 3.64%.

Turning to `CCOC(=O)CCCCCCCCCCCCC1C=CCC1` (stereo not given), the max response was determined as 9.42%.

On to `OCc1ccccc1O[C@H]1OC(CO)C(O)C(O)C1O` (stereo not given in full), for which the max response was 2.55%.

As to `COc1ccc(/C=C/c2cc(O)cc(O[C@H]3OC(CO)C(O)C(O)C3O)c2)cc1` (stereo not given in full), the max response was determined as 12.8%.

As for `COc1c(O)cccc1O`, the max response is -1.6%.

For the compound `Nc1ncnc2[nH]c(=O)[nH]c12`, the max response was determined as 1.75%.

Consider `NCC1CCCCC1CC(=O)O` (stereo not given), for which the max response was 16.7%.

For `C#CCCCCCCCCCCCC(=O)CC(O)COC(C)=O` (stereo not given), the max response is 13.4%.

With `CCN1CCN(C(=O)NC(C(=O)NC2C(=O)N3C2SC(C)(C)C3C(=O)O)c2ccccc2)C(=O)C1=O` (stereo not given), the max response was -3.83%.

As for `CC(=O)N1CCCC1C(=O)O` (stereo not given), the max response worked out at 1.45%.

As to `COc1c(O)cc2c(c1O)C1OC(CO)C(O)[C@H](O)[C@H]1OC2=O` (stereo not given in full), the max response was determined as 7.39%.

Take `CC(C)CCCC(C)C1CCC2C3CC[C@H]4CC(=O)CC[C@@]4(C)C3CC[C@@]12C` (stereo not given in full): the max response was found to be 8.57%.

With `COc1cc(/C=C/C(=O)O)cc(OC)c1OC`, the max response stood at 9.64%.

Turning to `CC(=O)NC(CC(=O)O)C(=O)NC(CCC(=O)O)C(=O)O` (stereo not drawn) (Ac-Asp-Glu-OH; configuration not given here), the max response was determined as 12.9%.

In the case of `CC1(C)OC2C[C@](O)(C(N)=O)C[C@H](O)[C@H]2O1` (stereo not given in full), the max response was 15.6%.
